HPGD block: qHTS Assay for Inhibitors of HPGD (15-Hydroxyprostaglandin Dehydrogenase); purified HPGD, NADH fluorescence kinetic, PGE2 substrate; 150,000 compounds, 4.3% hits; Potency, µM, for the others: at the top dose activity change, negative = inhibition, usual class: inhibitors; AID 894, 2007; note: potency is the fitted concentration of half-maximal effect; % is set by controls: 0 for no effect and ±100 for the full control effect
Target sequence (P15428 whole entry, looked up): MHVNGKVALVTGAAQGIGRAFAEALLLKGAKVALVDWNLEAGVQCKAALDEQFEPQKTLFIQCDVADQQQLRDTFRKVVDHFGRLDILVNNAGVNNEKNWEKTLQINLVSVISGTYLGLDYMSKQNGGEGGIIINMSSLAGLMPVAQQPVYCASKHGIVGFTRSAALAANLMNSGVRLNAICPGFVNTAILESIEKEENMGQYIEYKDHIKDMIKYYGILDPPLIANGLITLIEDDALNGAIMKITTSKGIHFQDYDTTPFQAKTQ
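NADH formation kinetics: reaction with 30 uM PGE2 and 1 mM NAD+ (final), 20 nM enzyme, Tris-HCl pH 8 with Tween 20, after 15 min compound preincubation at room temperature. Fluorescence change, last versus first of five reads.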
JMJD2E inh: qHTS Assay for Inhibitors of Human Jumonji Domain Containing 2E (JMJD2E). JMJD2E catalytic domain, FDH-coupled NADH fluorescence (FDH is formaldehyde dehydrogenase). Potency, µM (top dose mostly 57.1 µM), without a hit: top-dose activity change, negative = inhibition, actives largely listed as inhibitors. 230,000 compounds, 1.6% hits;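 note: potency is the fitted concentration of half-maximal effect; 0% = wells with enzyme and -100% = buffer wells without enzyme; nearly all actives have a fitted effect of over 50% in size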
CBFb RUNX1 block: qHTS Assay for Compounds Blocking the Interaction Between CBF-beta and RUNX1 for the Treatment of Acute Myeloid Leukemia; Runt-related transcription factor 1 (Homo sapiens) + Core-binding factor subunit beta …; AlphaScreen CBFb-His/RUNX1-biotin binding, biochemical; Potency, µM (top dose mostly 59.8 µM), for inactives: at the highest dose activity, negative = inhibition, hits mostly inhibitors; 230,000 tested, under 10 active; active = well fitted curve in the direction sought with a large enough effect; inconclusive = small, poorly fitted or top-dose-only effect, or another doubt; inactive = no such curve, though single readings can be large; an effect the other way counts as inactive or inconclusive; note: % of control where 0% means no effect
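Proteins preincubated together for 20 min at RT before compound addition; 15 min later, nickel and streptavidin beads were added and left 90 min prior to AlphaScreen measurement.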
HTT cytoprotect: qHTS Multiplex Assay to Identify Dual Action Probes in a Cell Model of Huntington: Cytoprotection (ATP); AID 1471, 2008; 230,000 compounds, 0.14% hits; PC12 HTT-Q103 induced, cytoprotection, ATP luminescence, 40 h; Potency, µM (top dose mostly 56.4 µM), for the others: cytoprotection (ATP increase), most hits filed as activators; active = well fitted curve in the direction sought with a large enough effect; inconclusive = small, poorly fitted or top-dose-only effect, or another doubt; inactive = no such curve, though single readings can be large; an effect the other way counts as inactive or inconclusive; note: potency is the fitted concentration of half-maximal effect; % of control where 0% means no effect; nearly all actives have a fitted effect of over 45% in size
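Rat PC12, Q103 Htt exon1-GFP fusion, ecdysone promoter; tebufenozide inducer 100 nM final; compound titration; qHTS, 1500 cells/well; ATPlite luminescent read.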
ALDH1A1 block: qHTS Assay for Inhibitors of Aldehyde Dehydrogenase 1 (ALDH1A1); Potency, µM (top dose mostly 75.3 µM), inactives show at the top dose activity, negative = inhibition, actives largely listed as inhibitors; Purified ALDH1A1, NADH fluorescence, propionaldehyde substrate; 220,000 compounds, 7.3% hits;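 note: potency is the fitted concentration of half-maximal effect; plate controls were no enzyme wells and a reference inhibitor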
Target sequence (P00352 whole entry, looked up): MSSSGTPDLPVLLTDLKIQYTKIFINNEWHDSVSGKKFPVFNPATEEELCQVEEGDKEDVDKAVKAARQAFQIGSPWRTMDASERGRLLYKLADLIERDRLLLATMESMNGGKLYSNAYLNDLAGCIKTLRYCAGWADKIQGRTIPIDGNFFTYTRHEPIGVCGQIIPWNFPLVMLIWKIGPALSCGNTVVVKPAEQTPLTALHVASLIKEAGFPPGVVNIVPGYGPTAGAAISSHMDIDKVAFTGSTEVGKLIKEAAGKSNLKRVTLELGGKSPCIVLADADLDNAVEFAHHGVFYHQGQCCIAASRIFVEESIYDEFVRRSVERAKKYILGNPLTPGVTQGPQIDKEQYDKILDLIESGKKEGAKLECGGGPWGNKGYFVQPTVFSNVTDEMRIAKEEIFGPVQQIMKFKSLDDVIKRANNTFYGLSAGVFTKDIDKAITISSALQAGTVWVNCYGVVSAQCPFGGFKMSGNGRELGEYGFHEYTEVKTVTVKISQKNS
HttQ103 aggreg: qHTS Multiplex Assay to Identify Dual Action Probes in a Cell Model of Huntington: Aggregate Formation (GFP) | PC12 HttQ103-GFP aggregates, Acumen cytometry, 40 h | Potency, µM (series often up to 46.1 µM), inactives show at the top dose activity change, negative = inhibition, hits mostly inhibitors | 220,000 compounds, 1.1% hits | AID 1688, 2009; active = well fitted curve in the direction sought with a large enough effect; inconclusive = small, poorly fitted or top-dose-only effect, or another doubt; inactive = no such curve, though single readings can be large; an effect the other way counts as inactive or inconclusive; note: potency is the fitted concentration of half-maximal effect; % is set by controls: 0 for no effect and ±100 for the full control effect; nearly all actives have a fitted effect of over 60% in size
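Read-out: GFP aggregate count by laser scanning cytometer (488 nm excitation, 500-530 nm emission, 1–25 µm objects >6 SD above background). Cells: PC12, inducible HTTex1-Q103-GFP, 100 nM tebufenozide; compounds titrated.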
Starred values were filed as active, the others as inactive; ? = inconclusive; · = no result shown; ! = repeats disagree; [ ] = dose if it differs, or a comment. The list is not random: actives were taken first. Their share in the collection is about 9.8%. Unless noted, calls come from the whole dose curve; as a rule, active = well fitted inhibition curve with a large enough effect (not every such curve was filed as active); inconclusive = small, poorly fitted or top-dose-only effect, or another doubt; inactive = no such curve, though single readings can be large or run the other way.

SMILES	HPGD block	JMJD2E inh	CBFb RUNX1 block	HTT cytoprotect	ALDH1A1 block	HttQ103 aggreg
O=C(N=c1ccn(-c2nc3ccccc3nc2NS(=O)(=O)c2ccc(Cl)cc2)cc1)c1cccs1	·	?	8.1%	12.3%[10 µM]	·	-21.5%[9.22 µM]
CC(C)=CCOc1ccc(/C=C/C(=O)c2ccc(OCC=C(C)C)cc2OCC(=O)O)cc1	11.2µM*	·	5.3%	?	-5.7%	14.5%
CCC(=C(c1ccc(OC)cc1)c1ccc(OC)cc1)c1cn(CC(O)CN2CCN(C)CC2)c2ccccc12 (stereo not drawn)	-11.6%	-10.7%	-27.2%	-99.3%	-14.0%	15.8µM*
CC1(c2ccccc2)NC(=O)N(CCOc2ccccc2)C1=O (stereo not drawn)	1.3%	8.9%	2.0%	-9.9%	22.4µM*	6.3%
Cn1cccc1C(=O)c1cccc([N+](=O)[O-])c1	·	5.5%	-5.0%	-9.3%	-13.6%	-10.2%
CC1(C)Cc2ccccc2-c2nnnn21	-8.4%	9.6%	3.2%	3.3%	11.2µM*	-8.3%
COc1cc(NC(=O)CCN2CCN(c3ccccc3F)CC2)cc(OC)c1	-4.8%	2.3%	-1.5%	9.8%[10 µM]	-7.5%	12.0%
O=C1c2ccccc2CN1CCSC(=S)N1CCOCC1	28.2µM*	0.2%	6.3%	9.0%[10 µM]	?	9.9%
NC(=O)C1CCN(CC(=O)Nc2ccccn2)CC1	-5.5%	3.3%	9.9%	-0.2%	12.6%	2.24µM*
O=C(c1cccc(C(F)(F)F)c1)N1CCN(c2cc(=O)[nH]nc2-c2ccccc2)CC1	23.1%	-0.5%	0.4%	-24.9%	2.99µM*	-3.6%
CCN(CC(=O)Nc1ccc2c(c1)CCC2)Cc1nc2ccccc2c(=O)[nH]1	-23.9%	-6.9%	-0.1%	21.2%[10 µM]	14.1µM*	10.9%
COc1ccc2nc(Nc3ccccc3)sc2c1	·	-2.2%	1.4%	-131.1%	1.6%	-6.5%
C=CCN1C(=O)C(Cc2ccccc2Cl)SC1=Nc1ccc(C(=O)O)cc1 (stereo not drawn)	·	-8.2%	8.3%	17.2%[10 µM]	·	30.7%[9.22 µM]
O=C(O)/C=C\c1c2ccc(=O)c(O)c-2oc2c(O)c(O)ccc12	2.82µM*	·	·	0.0%[10 µM]	2.7%[13.5 µM]	·
CCOC(=O)OCC1OC(C#Cc2ccc(C)cc2C)C=CC1OC(=O)OCC (stereo not drawn)	·	·	5.2%[13.1 µM]	-0.8%[10 µM]	-7.7%[13.5 µM]	·
COc1ccc(NC(=O)CCN2C(=O)C3C4CCC(C4)C3C2=O)cc1 (stereo not drawn)	-8.6%	-6.0%	5.6%	13.3%[0.074 µM]	12.6µM*	12.2%
COCC(C)NC(C(=O)Nc1cccc(C(C)=O)c1)c1ccccc1 (stereo not drawn)	·	3.4%	-7.8%	-15.6%	14.1µM*	-6.1%
CC1(C)Cc2c(sc3c2C2=NCCN2C=N3)CS1	-12.9%	-23.3%	-2.2%	17.9%[10 µM]	-0.6%	3.9%
Cc1sc(NC(=O)c2ccc(=O)n(C)n2)nc1-c1ccccc1	·	-0.7%	1.7%	-70.6%	28.2µM*	?
CCN(CC)S(=O)(=O)c1ccc2c(c1)nc(SCC(=O)N1CCCCCC1)n2-c1ccc(OC)cc1	-11.3%	-1.6%	-10.6%	-19.3%	-2.5%	-5.8%
Cc1sc2nc(SCC(=O)N3CCCC3)[nH]c(=O)c2c1C	17.8µM*	-2.1%	-2.6%	-16.0%	?	-11.8%
NCCCCCc1cnc[nH]1	-3.9%	·	-11.4%	0.794µM*	2.8%	·
Oc1ccccc1C=NCc1ccccc1	·	·	·	-2.7%	·	-5.0%
COc1ccc(S(=O)(=O)N2CCN(c3c(C)cccc3C)CC2)cc1OC	-16.1%	-2.6%	-4.3%	9.5%	-8.0%	?
CC(C)=C1C(=O)NN(c2ccc(F)c(Cl)c2)C1=O	8.91µM*	3.3%	-18.6%	10.2%	-1.8%	16.0%
SMILES	HPGD block	JMJD2E inh	CBFb RUNX1 block	HTT cytoprotect	ALDH1A1 block	HttQ103 aggreg
COc1ccc(N2CCC(CNC(=O)Nc3ccccc3)C2)cc1 (stereo not drawn)	?	?	?	-14.4%	5.01µM*	-9.5%
CNC(=O)c1c(I)c(C(=O)NCC(=O)Nc2c(I)c(C(=O)O)c(I)c(C(=O)NCCO)c2I)c(I)c(N(C)C(C)=O)c1I	-1.6%	0.5%[25.5 µM]	14.9%[21.7 µM]	?	0.0%[20.9 µM]	9.5%
Cc1cc(NC(=O)CCC(=O)N(c2ccccc2)C(C(=O)NC2CCCC2)c2ccccc2)no1 (stereo not drawn)	-6.4%	7.0%	11.1%	0.0%[10 µM]	25.1µM*	0.8%
CC(C)(C)OC(=O)N1CCC[C@H]1c1nnc(SCc2ccccc2Cl)o1	-11.1%	-4.4%	9.0%	-18.8%	-7.8%	-36.2%
COc1ccc(S(=O)(=O)N(C)C)cc1NC(=O)CSc1nnc(-c2cccnc2)o1	·	-3.0%	10.0%	-3.7%	2.6%	4.4%
O=C(O)c1ccc(Nc2nc(-c3cccnc3)nc3ccccc23)cc1	·	2.6%	21.7%	7.1%[10 µM]	-8.3%	-2.5%[9.22 µM]
Cn1c(=O)cc(SCC(=O)NCCC2=CCCCC2)c2ccccc21	7.08µM*	-5.3%	7.3%	-6.6%[10 µM]	?	4.6%
CCOC(=O)C1=C(C)C(c2cccc(Oc3ccccc3)c2)NC(=S)N1 (stereo not drawn)	-10.0%	-11.0%	-14.6%	·	0.562µM*	?
COc1ccc(CN2CCN(C(=O)C3CCC(CNS(=O)(=O)c4ccc(C)cc4)CC3)CC2)c(OC)c1OC (stereo not drawn)	·	4.3%	0.6%	-11.7%	20µM*	-32.5%
COc1ncc2ncc(=O)n(CCc3ccccc3)c2n1	·	·	·	-60.7%	?	·
CNc1cc(-c2ccccc2C(F)(F)F)ncn1	·	·	·	5.1%	2.8%	·
N#C/C(=C\c1c[nH]c2ccccc12)c1nnc2n1CCCCC2	12.6µM*	2.1%	1.4%	-4.1%[10 µM]	-14.2%	?
O=C1CC2c3ccccc3C1C1C(=O)N(CCO)C(=O)C21 (stereo not drawn)	·	?	10.5%	3.0%[10 µM]	2.7%	-10.6%[9.22 µM]
C=C(C)C(=O)NNc1ccccc1	·	14.1µM*	6.6%	5.8%[10 µM]	22.4µM*	12.0%
CCc1sc(C(C2C(=O)CC(C)(C)CC2=O)C2C(=O)CC(C)(C)CC2=O)cc1[N+](=O)[O-]	·	-18.5%	-2.6%	9.4%[10 µM]	14.1µM*	-12.6%[9.22 µM]
CCN(CC(=O)NCc1ccc(F)cc1)Cc1nc2cc(Cl)ccc2c(=O)[nH]1	31.6µM*	-2.2%	?	29.4%	22.4µM*	16.9%
COc1ccc(Cc2c(O)nc(SCC(=O)NC(C)(C)C)[nH]c2=O)cc1	·	-3.1%	8.8%	10.5%[10 µM]	?	-1.4%[9.22 µM]
